FAS TE block: inhibitors of human fatty acid synthase thioesterase domain. P49327. recombinant FAS-TE, OMFH fluorogenic substrate, fluorescence endpoint. inhibition, % at 15 µM. 360,000 compounds, 0.67% hits;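 active means compounds whose normalised, plate-corrected inhibition of enzyme fluorescence in the single-dose primary screen is 50% or more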
aDG glyco up: increases alpha dystroglycan glycosylation; Pro5-aDG cells, alpha-DG glycosylation AlphaScreen (IIH6); 0% Pro5, 100% B10-LARGE cell signal; activation, % at 10 µM; 360,000 compounds, 0.22% hits;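 active means activation of at least 8% versus controls, or a plate z-score of at least 8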;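 further: Pro5 are CHO cells carrying HIG-tagged alpha-DG that lacks glycosylation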
H9c2 TAG inh: inhibitors of triacylglycerol accumulation; H9c2 cells, Nile Red lipid (TAG) fluorescence; cells loaded with 200 µM oleic acid; inhibition, % at 12.5 µM; 230,000 compounds, 0.66% hits;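 active means pattern-corrected inhibition of lipid staining of at least 50% with the nuclear-stain viability signal not falling by more than 50%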
Calpain2 inh: calpain II (pig) inhibition; purified calpain II, fluorogenic peptide substrate, 30 min; inhibition, % at 16 µM; 220,000 compounds, 0.37% hits;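 active means inhibition above about 50%, limit read from the data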
MIN6 prolif: MIN6 beta-cell proliferation induction. MIN6 cells proliferation, ATPlite luminescence, 48 h; cells starved in 0.2% serum; 100% = growth in 10% serum. proliferation, % at 10 µM. 330,000 compounds, 0.29% hits;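 active means compounds whose signal lies at least 3.5 SD above the mean of all wells on their plate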
Cardio protect: myocardial damage modulation in H9c2 cells. H9c2 cardiomyocytes, H2O2 injury protection, ATPLite, 2 h. protection from H2O2 cell death, % at 20 µM. 360,000 compounds, 0.63% hits. AID 588492;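 active means compounds giving at least 50% protection of heart cells from peroxide-induced death in the single-dose screen, raw or plate-pattern-corrected value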
Numbers stand for hits; 0 = inactive; - = not tested or not shown. Most compounds without a hit are left out; they make up all but 2.3% or so of the library.

SMILES	FAS TE block	aDG glyco up	H9c2 TAG inh	Calpain2 inh	MIN6 prolif	Cardio protect
CCc1nc2ccc(C(=O)NCc3cccs3)cn2c1N(C)Cc1nccs1	0	0	0	-	-	48
C[C@@H]1COC(=O)CCC/C=C\C[C@@H](CC(=O)N(CCO)Cc2ccccc2)C(=O)N1	0	0	0	-	0	0
Cc1ccc(S(=O)(=O)/C(C#N)=C/c2c(N3CC(C)OC(C)C3)nc3c(C)cccn3c2=O)cc1 (centres undefined)	56	0	-	0	0	0
COc1cccc(/C=C(/C(=O)OCC(=O)NC2CCCC(C)C2C)c2ccccc2)c1 (centres undefined)	0	0	0	56	-	0
CCOC(=O)c1c(SCCN2CCCC2)n(-c2ccccc2)c(=S)n(-c2ccccc2)c1=O	0	0	82	-	-	0
O=C(Cn1cc2c(n1)CCCCC2)Nc1c(F)c(F)cc(F)c1F	0	0	0	0	0	0
CN(C)c1ncnc2c1ncn2C1CCCO1 (centres undefined)	0	0	0	-	-	0
CCC(O)(C(=O)Nc1ccccc1C(F)(F)F)c1ccccc1OC (centres undefined)	0	0	0	-	0	0
CC(CCC(C)C(C)(C)C)[C@@H]1CC[C@H]2C3C[C@H](OS(O)(=S)=S)[C@H]4C[C@H](OS(O)(=S)=S)[C@@H](OS(O)(=S)=S)C[C@]4(C)[C@H]3CC[C@]12C (some centres undefined) (tested in a mixture with another compound)	81.4	0	0	-	0	0
O=C(CC1C[C@H](C(=O)N2CCCCC2)[C@@]2(CCc3ccccc3)c3[nH]c4ccccc4c3CCN2C1=O)NCCc1ccccn1 (some centres undefined)	0	0	0	-	-	0
O=C(/C=C/c1ccc(S(=O)(=O)N2CCOCC2)cc1)NCCc1ccc(C(F)(F)F)cc1	0	0	0	-	0	0
O=C(CNC(=S)N(Cc1ccc(F)cc1)C1CCCCC1)NCCN1CCOCC1	0	0	0	0	0	0
CCOC(=O)/C(=N\Nc1ccc(Br)cc1)N1CCN(c2ccccc2OC)CC1	0	0	0	0	-	0
O=c1cc(-c2ccc([N+](=O)[O-])cc2)c2ccc(O)cc2o1	0	0	0	0	0	60
COc1ccc(C2=Nn3c(nnc3-c3ccccc3OC)SC2)cc1OC	0	0	60	0	-	0
CSc1nc2cc(Oc3cccc(Cl)c3Cl)c(Cl)cc2[nH]1	0	0	0	61	0	0
Cc1cccc(-c2nnc3n2N=C(c2ccccc2Br)CS3)c1	0	0	0	0	7.3	0
O=C(NC(Cc1ccccc1)c1nc2ccccc2[nH]1)c1ccc(Cl)c([N+](=O)[O-])c1 (centres undefined)	0	0	0	0	0	0
Cc1[nH]n(-c2cccc3ccccc23)c(=O)c1/C=N/NC(=O)c1cccc([N+](=O)[O-])c1	0	0	-	0	0	56
O=C(Nc1ccc2c(c1)OCO2)c1c(F)c(F)c(F)c(F)c1F	0	0	-	52	0	0
CC(=NNc1nc2ccccc2s1)c1ccncn1	0	0	63.7	-	-	0
CCc1c(C)nc2cc(-c3cc(OC)cc(OC)c3)nn2c1N1CCN(CCN2CCOCC2)CC1	0	0	0	0	0	91
C=CC[C@@H](CC(=O)N[C@@H](CO)Cc1ccccc1)C(=O)N[C@H](COC(=O)[C@@H](CC=C)Cc1ccc(F)cc1)C(C)(C)C	0	0	0	-	0	0
Cc1ccc(C(=O)O)cc1NS(=O)(=O)c1ccc2c(c1)oc(=O)n2C	0	0	-	-	0	0
O=C(O)c1ccc2c(c1)S(=O)(=O)c1cc(N3CCN(c4cnccn4)CC3)ccc1C2=O	0	0	0	-	-	50
SMILES	FAS TE block	aDG glyco up	H9c2 TAG inh	Calpain2 inh	MIN6 prolif	Cardio protect
O=C(NCC1CC1)c1ccc(Nc2nc3ccc(Br)cc3[nH]2)cc1	0	0	0	0	0	0
COc1ccc(NC(=O)CSc2nc3ccc(Nc4nc(N5CCOCC5)nc(N5CCOCC5)n4)cc3s2)cc1	0	0	-	-	0	0
CC(=O)Nc1ccc(C(=O)N/N=C/c2ccccc2OC(=O)c2ccc(Cl)cc2)cc1	0	0	0	0	0	56
O=C(C(O)c1ccccc1)N1CCN(S(=O)(=O)c2ccc(OC(F)(F)F)cc2)CC1 (centres undefined)	-	0	-	-	-	-
C#CCN1C=CC(=O)[C@@H](O)[C@H]1c1ccccc1Br	0	0	0	-	-	0
Cn1c(C(=O)Nc2ccc3c(c2)OCO3)cc2c(=O)n(C)c3ccccc3c21	0	0	0	0	0	0
COc1ccc(C(=O)NC2CC2)cc1OC1CCN(Cc2ccc(F)cc2)CC1	0	0	0	-	0	0
CC1=C(C)C(=O)C(N2CCOCC2)=CC1=O	0	5.3	0	0	-	0
O=C(Nc1cnn(Cc2ccc(F)cc2)c1)C(c1ccccc1)c1ccccc1	0	0	-	53	0	0
Cc1ccc(NCc2ccc(O)c3ncccc23)cc1C	0	0	0	0	0	63
CSc1ccc(CN(C)C(=O)C2CCN(C(=O)Nc3ccccc3)CC2)cc1	0	0	0	-	0	0
CCC(=O)OCCNc1cc(Sc2nccn2C)c2nonc2c1[N+](=O)[O-]	0	0	69	0	-	0

Bioassay records (PubChem)
